The values below come from ChEMBL document CHEMBL3988442, “University of Dundee, Small-Polar-MMV Screening Library” (2021).

Holding throughout (parameters): scale not given: direction of the effect not stated beside the values
The target in test [1] is Protein translocase subunit SecA (Escherichia coli (strain K12)) (UniProt P10408). Briefly: Assay to Identify E. coli SecA ATPase Inhibitors. In kind it is functional. The following applies: 30 µM.
Test [2] has as its target T1, Ubiquitin-activating enzyme e1, putative (Leishmania donovani (strain BPK282A1)) (UniProt E9BSI1).
T1 sequence (whole entry): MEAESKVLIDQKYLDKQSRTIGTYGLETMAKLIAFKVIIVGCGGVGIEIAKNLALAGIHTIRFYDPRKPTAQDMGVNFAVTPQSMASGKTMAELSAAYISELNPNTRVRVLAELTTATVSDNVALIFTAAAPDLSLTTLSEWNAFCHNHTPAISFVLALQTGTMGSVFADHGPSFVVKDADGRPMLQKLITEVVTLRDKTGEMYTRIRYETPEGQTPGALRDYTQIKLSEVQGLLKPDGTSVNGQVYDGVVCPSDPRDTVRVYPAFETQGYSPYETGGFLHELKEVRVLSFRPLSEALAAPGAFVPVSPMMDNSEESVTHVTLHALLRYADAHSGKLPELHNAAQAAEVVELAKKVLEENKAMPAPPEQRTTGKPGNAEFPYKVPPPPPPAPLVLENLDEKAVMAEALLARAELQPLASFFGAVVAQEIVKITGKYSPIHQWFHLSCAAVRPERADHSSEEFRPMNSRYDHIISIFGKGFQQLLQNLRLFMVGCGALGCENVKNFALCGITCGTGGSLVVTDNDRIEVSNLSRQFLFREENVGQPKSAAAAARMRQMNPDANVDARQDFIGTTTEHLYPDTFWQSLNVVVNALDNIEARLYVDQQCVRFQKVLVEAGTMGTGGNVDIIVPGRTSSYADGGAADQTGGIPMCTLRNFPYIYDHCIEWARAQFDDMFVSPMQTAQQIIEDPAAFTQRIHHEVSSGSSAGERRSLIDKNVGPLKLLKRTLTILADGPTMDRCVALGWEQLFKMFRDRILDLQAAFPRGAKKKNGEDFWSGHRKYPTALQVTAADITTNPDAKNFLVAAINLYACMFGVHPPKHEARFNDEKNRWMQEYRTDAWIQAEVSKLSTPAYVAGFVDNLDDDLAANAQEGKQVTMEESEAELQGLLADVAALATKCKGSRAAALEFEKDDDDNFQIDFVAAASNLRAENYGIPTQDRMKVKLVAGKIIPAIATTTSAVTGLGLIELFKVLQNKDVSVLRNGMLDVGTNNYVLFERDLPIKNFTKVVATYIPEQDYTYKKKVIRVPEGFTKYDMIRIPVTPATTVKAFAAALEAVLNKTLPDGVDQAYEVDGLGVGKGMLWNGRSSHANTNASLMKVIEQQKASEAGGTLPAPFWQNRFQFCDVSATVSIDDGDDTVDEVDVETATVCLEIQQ
The test can be described thus: Leishmania donovani Ubiquitin Activating Enzyme (LdE1). Type of test: functional. As to conditions: 30 µM.

Test [3] concerns the target AMP-activated protein kinase, AMPK (Homo sapiens) (UniProt P54646+O43741+P54619+Q9UGJ0+Q9Y478+Q13131+Q9UGI9). The test can be described thus: AMP-dependent Kinase enzyme assay. An in vitro enzyme assay that detects ADP turnover that is directly proportional to AMPK activity. This uses naive AMPK that is activated during the assay with MK-8722. Type of test: functional. As to conditions: 30 µM.

The target in test [4] is Sialic acid-binding Ig-like lectin 9 (Homo sapiens) (UniProt Q9Y336). The test can be described thus: Hs-Siglec9 ALPHAscreen SOP 20170721. The following applies: 10 µM. On the technique in general: Bead proximity is the source of the signal in Alpha formats.
Sequence of Sialic acid-binding Ig-like lectin 9 (Homo sapiens) (Q9Y336 whole entry): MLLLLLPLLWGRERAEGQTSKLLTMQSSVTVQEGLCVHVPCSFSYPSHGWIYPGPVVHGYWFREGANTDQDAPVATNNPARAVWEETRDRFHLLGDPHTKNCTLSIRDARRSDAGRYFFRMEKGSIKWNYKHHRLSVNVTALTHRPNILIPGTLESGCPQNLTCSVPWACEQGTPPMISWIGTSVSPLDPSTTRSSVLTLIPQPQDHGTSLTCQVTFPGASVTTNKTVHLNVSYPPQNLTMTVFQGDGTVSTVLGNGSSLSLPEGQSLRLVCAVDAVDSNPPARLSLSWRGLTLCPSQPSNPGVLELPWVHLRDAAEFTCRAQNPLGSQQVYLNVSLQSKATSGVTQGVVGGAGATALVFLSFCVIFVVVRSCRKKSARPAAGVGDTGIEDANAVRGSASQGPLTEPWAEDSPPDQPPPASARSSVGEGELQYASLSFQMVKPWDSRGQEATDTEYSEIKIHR
Another test relates to Trypanosoma cruzi. Briefly: Trypanosoma cruzi phosphomannomutase and mannose-1-phosphate guanylyltransferase assay. In kind it is functional. The following applies: 10 µM.
The target in test [5] is T2, Arginase-2, mitochondrial (Homo sapiens) (UniProt P78540).
T2 sequence (whole entry): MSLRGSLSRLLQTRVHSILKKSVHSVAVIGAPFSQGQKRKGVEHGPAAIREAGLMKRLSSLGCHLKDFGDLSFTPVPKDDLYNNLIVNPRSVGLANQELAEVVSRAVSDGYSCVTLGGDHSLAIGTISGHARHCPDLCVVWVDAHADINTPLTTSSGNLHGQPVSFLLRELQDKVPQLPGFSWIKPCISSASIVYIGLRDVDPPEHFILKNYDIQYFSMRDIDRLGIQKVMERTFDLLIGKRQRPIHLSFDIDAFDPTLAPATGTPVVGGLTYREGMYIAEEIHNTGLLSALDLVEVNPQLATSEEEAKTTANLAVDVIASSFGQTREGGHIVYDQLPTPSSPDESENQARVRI
Briefly: in vitro enzyme assay to detect the production of urea directly proportional to the activity of Arginase II. Also: in the data most compounds retested in dose-response had high values. Type of test: functional. As to conditions: 33.3 µM.

In test [6] the target is T3, Proteasome subunit beta (Trypanosoma cruzi) (UniProt O96673).
T3 sequence (whole entry): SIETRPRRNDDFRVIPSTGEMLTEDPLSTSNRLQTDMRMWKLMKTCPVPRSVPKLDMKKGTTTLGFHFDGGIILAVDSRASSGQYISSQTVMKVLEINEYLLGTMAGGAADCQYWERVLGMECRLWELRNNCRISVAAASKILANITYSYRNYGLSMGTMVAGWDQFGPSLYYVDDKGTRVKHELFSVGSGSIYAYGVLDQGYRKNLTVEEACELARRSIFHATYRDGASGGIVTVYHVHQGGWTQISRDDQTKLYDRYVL
The test can be described thus: Trypanosoma cruzi proteasome chymotrypsin-like activity (TcProtChymo) assay. Also: in the data most compounds retested in dose-response had high values. As to conditions: 9.37 µM. Type of test: functional.

Another test is filed under the species Homo sapiens. The test can be described thus: To identify inhibition of the IFN signalling (Jak-Stat) pathway via expression of an eGFP reporter gene under the control of an IFN-stimulated response element (ISRE) containing MxA promoter. Type of test: functional. The following applies: 30 µM.
The target of test [7] is T4, Tyrosyl-tRNA synthetase, putative (Trypanosoma cruzi (strain CL Brener)) (UniProt Q4DSP6).
T4 sequence (whole entry): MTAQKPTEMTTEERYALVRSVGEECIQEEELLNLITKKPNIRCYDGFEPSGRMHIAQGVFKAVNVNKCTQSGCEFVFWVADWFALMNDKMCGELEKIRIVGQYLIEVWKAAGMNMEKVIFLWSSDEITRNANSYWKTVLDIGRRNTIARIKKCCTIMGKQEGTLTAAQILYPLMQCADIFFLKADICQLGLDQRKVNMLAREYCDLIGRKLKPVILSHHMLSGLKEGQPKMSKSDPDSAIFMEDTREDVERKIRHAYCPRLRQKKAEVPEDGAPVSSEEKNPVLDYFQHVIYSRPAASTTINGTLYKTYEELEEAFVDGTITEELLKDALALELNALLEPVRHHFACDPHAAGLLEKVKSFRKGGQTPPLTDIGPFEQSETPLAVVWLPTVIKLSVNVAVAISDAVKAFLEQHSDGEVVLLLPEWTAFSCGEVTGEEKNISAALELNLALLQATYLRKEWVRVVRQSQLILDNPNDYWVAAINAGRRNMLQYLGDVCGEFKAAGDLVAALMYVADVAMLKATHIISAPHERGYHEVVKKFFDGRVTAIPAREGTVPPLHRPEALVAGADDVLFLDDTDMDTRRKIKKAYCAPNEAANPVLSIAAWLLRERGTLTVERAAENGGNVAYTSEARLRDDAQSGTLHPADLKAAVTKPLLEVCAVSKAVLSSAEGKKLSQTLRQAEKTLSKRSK
The test can be described thus: Trypanosoma cruzi tyrosyl tRNA synthetase (TcYRS) _High Tyrosine SOP. Also: in the data most compounds retested in dose-response had high values. As to conditions: 30 µM. Type of test: functional.

Test [8] deals with T4, Tyrosyl-tRNA synthetase, putative (Trypanosoma cruzi (strain CL Brener)). The test can be described thus: Trypanosoma cruzi tyrosyl tRNA synthetase (TcYRS) SOP. Type of test: functional. As to conditions: 30 µM.
Test [9] has as its target Chromo domain-containing protein 1 (Saccharomyces cerevisiae (strain ATCC 204508 / S288c) (Baker's yeast)) (UniProt P32657). Briefly: ScCHD-1 Enzyme Inhibition Assay. Also: in the data most compounds retested in dose-response had high values. In kind it is functional. As to conditions: 30 µM.

For some of these results: Measured potencies and affinities stand elsewhere.

Sequence of Protein translocase subunit SecA (Escherichia coli (strain K12)) (P10408 whole entry): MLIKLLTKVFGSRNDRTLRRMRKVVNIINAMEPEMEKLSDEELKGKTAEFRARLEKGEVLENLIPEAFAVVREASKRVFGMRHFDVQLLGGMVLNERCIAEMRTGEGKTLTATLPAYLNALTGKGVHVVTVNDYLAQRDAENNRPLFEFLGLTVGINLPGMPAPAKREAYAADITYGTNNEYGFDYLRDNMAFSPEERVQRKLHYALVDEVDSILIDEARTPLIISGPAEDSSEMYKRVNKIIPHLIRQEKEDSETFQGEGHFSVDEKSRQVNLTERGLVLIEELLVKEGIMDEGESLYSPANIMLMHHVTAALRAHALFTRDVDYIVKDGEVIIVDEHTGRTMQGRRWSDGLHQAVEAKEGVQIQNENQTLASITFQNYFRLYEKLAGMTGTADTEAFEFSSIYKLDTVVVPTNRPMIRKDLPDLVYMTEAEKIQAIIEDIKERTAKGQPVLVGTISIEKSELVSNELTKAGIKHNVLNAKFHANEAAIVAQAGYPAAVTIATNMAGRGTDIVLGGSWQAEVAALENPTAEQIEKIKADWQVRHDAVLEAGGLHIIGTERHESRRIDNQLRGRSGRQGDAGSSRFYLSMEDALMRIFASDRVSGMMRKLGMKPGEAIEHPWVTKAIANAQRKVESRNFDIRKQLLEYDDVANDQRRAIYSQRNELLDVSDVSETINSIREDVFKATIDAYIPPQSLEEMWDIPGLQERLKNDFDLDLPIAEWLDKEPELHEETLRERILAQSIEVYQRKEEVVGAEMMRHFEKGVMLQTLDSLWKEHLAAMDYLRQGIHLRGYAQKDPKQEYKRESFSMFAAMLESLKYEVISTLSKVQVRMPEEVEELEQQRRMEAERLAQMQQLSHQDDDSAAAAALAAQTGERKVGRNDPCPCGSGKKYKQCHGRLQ
Sequence of Chromo domain-containing protein 1 (Saccharomyces cerevisiae (strain ATCC 204508 / S288c) (Baker's yeast)) (P32657 whole entry, the tested form may be a part): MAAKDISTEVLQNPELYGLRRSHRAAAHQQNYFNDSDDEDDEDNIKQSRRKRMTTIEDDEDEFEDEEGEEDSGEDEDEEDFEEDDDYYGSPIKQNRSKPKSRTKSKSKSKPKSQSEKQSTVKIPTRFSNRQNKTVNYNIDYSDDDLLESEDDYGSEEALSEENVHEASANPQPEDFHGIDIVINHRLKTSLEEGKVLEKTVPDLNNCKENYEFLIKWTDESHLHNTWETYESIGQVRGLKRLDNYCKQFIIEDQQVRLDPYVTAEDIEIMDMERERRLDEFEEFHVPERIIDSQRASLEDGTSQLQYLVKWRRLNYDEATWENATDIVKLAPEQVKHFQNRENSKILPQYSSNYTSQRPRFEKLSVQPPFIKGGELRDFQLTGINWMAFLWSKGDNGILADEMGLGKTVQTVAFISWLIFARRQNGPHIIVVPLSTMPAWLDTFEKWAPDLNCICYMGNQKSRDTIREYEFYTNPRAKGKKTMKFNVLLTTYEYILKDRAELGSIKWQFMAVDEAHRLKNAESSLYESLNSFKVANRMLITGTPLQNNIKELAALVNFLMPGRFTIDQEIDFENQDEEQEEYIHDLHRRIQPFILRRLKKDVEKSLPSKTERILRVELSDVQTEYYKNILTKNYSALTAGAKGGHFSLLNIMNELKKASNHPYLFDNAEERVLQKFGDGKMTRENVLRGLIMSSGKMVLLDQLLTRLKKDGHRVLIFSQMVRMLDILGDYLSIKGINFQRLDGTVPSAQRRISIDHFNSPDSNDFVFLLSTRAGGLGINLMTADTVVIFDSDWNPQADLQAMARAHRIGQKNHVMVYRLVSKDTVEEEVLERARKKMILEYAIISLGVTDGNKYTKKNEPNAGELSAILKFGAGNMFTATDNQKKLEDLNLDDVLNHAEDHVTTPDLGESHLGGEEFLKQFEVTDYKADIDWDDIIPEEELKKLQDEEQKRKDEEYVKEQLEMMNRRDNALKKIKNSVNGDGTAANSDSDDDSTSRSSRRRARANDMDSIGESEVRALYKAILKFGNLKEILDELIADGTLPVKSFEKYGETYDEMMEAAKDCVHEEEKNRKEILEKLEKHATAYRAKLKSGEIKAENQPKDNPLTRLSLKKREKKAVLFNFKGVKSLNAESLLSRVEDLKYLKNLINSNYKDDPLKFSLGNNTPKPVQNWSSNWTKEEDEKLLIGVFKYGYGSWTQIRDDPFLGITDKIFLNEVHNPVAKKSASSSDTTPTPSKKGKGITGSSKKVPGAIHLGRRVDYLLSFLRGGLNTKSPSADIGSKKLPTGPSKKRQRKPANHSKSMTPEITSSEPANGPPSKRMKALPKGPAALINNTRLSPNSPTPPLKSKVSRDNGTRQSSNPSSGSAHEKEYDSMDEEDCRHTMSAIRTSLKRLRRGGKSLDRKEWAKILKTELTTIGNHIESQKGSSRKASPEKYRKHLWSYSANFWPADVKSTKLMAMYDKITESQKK

Regarding `O=C(O)c1cc(NS(=O)(=O)c2cccc(Cl)c2F)ccc1Cl`, the Percent Effect in test [1] was -7.65%; in test [2], 2.6%; in [3], 4.08%; in [4] it was 1.53%; with Trypanosoma cruzi, -5.8%; in test [5], -2.13%. For the same molecule, the Percent Effect in test [6] was 5.57%; in the test listed under Homo sapiens it was 23.4%; in [7], -11.7%; in test [8], -12.2%; in test [9] it was -3.44%.
For `COc1cc(C(=O)Nc2c(C)noc2C)ccc1C`, the Percent Effect in test [1] was -3.57%; in test [2] it was 17.7%; in test [3] it was 2.44%; in [4], 6.13%; with Trypanosoma cruzi it was 3.87%; in test [5], -4.56%. Further, the Percent Effect in test [6] is 1.88%; in the test filed under Homo sapiens it was 18.6%; in test [7] it was 4.43%; in test [8] it was 16.5%; in [9] it was -5.84%.
Consider `CCS(=O)(=O)N1CCCc2ccc(NC(=O)Cc3ccc(F)cc3)cc21`, for which the Percent Effect was 0.369% in test [1]; 7.79% in test [2]; -1.04% in test [3]; -9.41% in test [4]; -5.82% with Trypanosoma cruzi; 0.645% in test [5]. In addition, the Percent Effect in test [6] was 8.53%; in the test listed under Homo sapiens it was 65.4%; in test [7], -5.29%; in test [8], -6.41%; in [9], -13.3%.
Regarding `Cc1nc(NC(=O)CNC(=O)c2c(F)cccc2Cl)n[nH]1`, the Percent Effect was -5.26% in [1]; 13.2% in test [2]; 2.15% in test [3]; 2.44% in [4]; 3.21% with Trypanosoma cruzi; -3.55% in [5]. Also, the Percent Effect in [6] is 9.11%; in the test filed under Homo sapiens, 3.8%; in test [7], 1.06%; in test [8] it was 7.79%; in test [9], -1.65%.
Consider `Cc1nnc(N2CCC(CNC(=O)OC(C)(C)C)CC2)c(C#N)c1C`, for which the Percent Effect in test [1] is -4.74%; in [2] it was 7.79%; in [3], -1.74%; in test [4], -8.54%; in the test on Trypanosoma cruzi, 1.47%; in test [5] it was -0.21%. In addition, the Percent Effect in test [6] was 7.2%; in the test filed under Homo sapiens it was 26.6%; in test [7], 2.86%; in test [8] it was 11.8%; in [9], -16.5%.
As to `CC(C)c1ccc(O)c(C(=O)N2CCN(Cc3cscn3)CC2)c1`, the Percent Effect in test [1] is -1.48%; in [2] it was 16.2%; in [3] it was 0.162%; in [4], 10.1%; in the test with Trypanosoma cruzi, 5.85%; in test [5] it was -6.1%. The Percent Effect is 4.85% in test [6]; 26.8% in the test listed under Homo sapiens; 5.94% in test [7]; 18.3% in [8]; -3.11% in test [9].
In the case of `CC(C)c1nnc2n1CCN(C(=O)c1ccc(OCC(N)=O)cc1)C2`, the Percent Effect in test [1] is -8.09%; in test [2], 18.2%; in test [3] it was -2.69%; in [4], -4.74%; in the test on Trypanosoma cruzi it was 4.41%; in [5], -1.9%. The Percent Effect in test [6] is 9.62%; in the test listed under Homo sapiens, 4.02%; in test [7] it was 6.67%; in test [8], 11.8%; in test [9] it was -16.8%.
As for `Clc1ccc(-n2cc(CNC3CCc4ncnn4C3)cn2)cc1` (stereo unspecified), the Percent Effect was -0.3% in [1]; 1.27% in test [2]; 7.38% in [3]; 3.29% in test [4]; -2.36% with Trypanosoma cruzi; 1.5% in test [5]. The Percent Effect in [6] is 10.6%; in the test listed under Homo sapiens, 7.5%; in test [7] it was 2.08%; in test [8], 10.1%; in test [9], -1.43%.
On to `CC(O)CN1CCC(CNCc2cccc(OC(C)C)c2)CC1` (stereo unspecified), for which the Percent Effect in [1] was -8.77%; in [2], 8.11%; in test [3], -23.9%; in test [4] it was 28.4%; in the test with Trypanosoma cruzi, 8.21%; in test [5] it was -9.22%. The Percent Effect in [6] was 1.26%; in the test listed under Homo sapiens, 9.15%; in test [7] it was 6.4%; in test [8], 23.5%; in [9], -14.8%.
Consider `CCOc1ccccc1C1CCCN1` (stereo unspecified), for which the Percent Effect in test [1] was -5.25%; in [2], 7.89%; in test [3], 2.38%; in test [4], -2.36%; in the test on Trypanosoma cruzi it was 1.27%; in test [5], -7.1%. Besides, the Percent Effect is 15.4% in [6]; -5.78% in the test listed under Homo sapiens; -1.06% in [7]; 2.6% in [8]; -7.12% in test [9].
On to `CN(Cc1nccn1CC(F)(F)F)C(=O)c1cccc(C#N)c1`, for which the Percent Effect in test [1] was -3.37%; in test [2], -2.63%; in test [3], 6.05%; in test [4], 3.82%; in the test on Trypanosoma cruzi, -3.21%; in test [5], -4.73%. Further, the Percent Effect in [6] is 3.74%; in the test listed under Homo sapiens, -14.9%; in test [7] it was 3.19%; in test [8] it was 5.2%; in [9], 13.6%.
